# According to PubChem BioAssay (NCATS):
# Inconclusive results are not listed. Active and inactive are the calls of the source. Calls come from the whole dose curve.
# Test: Cytotoxicity counterscreen for inhibitors of SARS-CoV-2 cell entry (AID 1645845); note: nearly all actives have a fitted effect of over 50% in size
# Details: cell viability (SARS-CoV-2 entry assay cells); series mostly up to 57.1 µM; activity change, negative = cytotoxicity: at the top concentration
# Procedure, shortened: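 Counterscreen run in the same HEK293-ACE2 line as the pseudotyped-particle entry assay, without particles. Viability after 48 h at 37 C was read as ATP luminescence, scaled between cell-containing and cell-free wells.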
# % is set by controls: 0 for no effect and ±100 for the full control effect; potency is the fitted concentration of half-maximal effect.
SMILES,Potency,"activity change, negative = cytotoxicity",outcome
CC(C)c1ccc(Cn2ccc3c4c(N)nc(NC5CC5)nc4ccc32)cc1,2.51 µM (active),,
CCCCc1ccc(NS(=O)(=O)c2ccc(C)c(C(=O)N3CCN(c4cccc(C)c4C)CC3)c2)cc1,,-6.11% [at 114 µM] (inactive),
COc1cc2ncn(-c3cc(OCc4ccccc4C(F)(F)F)c(C(N)=O)s3)c2cc1OC,2.51 µM (active),,
CC(C)Oc1cc(Nc2nc(N[C@@H](C)c3ccc(F)cn3)ncc2Cl)[nH]n1,,-6.28% (inactive),
CCOc1ccn(-c2ccc(F)cc2)c(=O)c1C(=O)Nc1ccc(Oc2ccnc(N)c2Cl)c(F)c1,,2.71% (inactive),
CCOC(CN1C(=O)[C@](CC(=O)Nc2ccc(C)cc2)(NC(=O)Nc2ccc(C)cc2)c2ccccc21)OCC,,-6.2% (inactive),
C[C@@H](N)C(=O)O,,1.12% (inactive),
CCCS(=O)(=O)Nc1ccc(F)c(C(=O)c2c[nH]c3ncc(Cl)cc23)c1F,,,inactive
COc1nc(-c2ccc3c(c2)OCO3)n(-c2ccc(NC(=O)CSc3ccccc3)cc2)n1,,3.17% (inactive),
COc1cccc2cc(-c3nc(C4CCC(C(=O)O)CC4)n4ncnc(N)c34)[nH]c12 (centres undefined),,-27.4% (inactive),
N#C/C(=C1\SCC(c2ccccc2Cl)S1)n1ccnc1 (centres undefined),,-12.6% (inactive),
O=C(O)CNC(=O)CNC(=O)CNC(=O)CSC(=O)c1ccccc1,,,inactive
C[C@@H](N)C1CCC(C(=O)Nc2ccncc2)CC1 (some centres undefined),,,inactive
CC(=O)NCCC(=O)N[C@@H](CCC(N)=O)C(=O)N[C@@H](CO)C(=O)N[C@@H](CCC(N)=O)C(=O)N[C@@H](CCC(N)=O)C(=O)N[C@H](C(=O)N[C@@H](Cc1ccccc1)C(=O)N[C@]1(C)CCCCCCC=CCCC[C@@](C)(C(=O)N[C@@H](CCC(N)=O)C(=O)N[C@@H](CC(N)=O)C(N)=O)NC(=O)[C@H](CC(C)C)NC(=O)[C@H](CC(C)C)NC(=O)[C@@H](CCCNC(=N)N)NC(=O)[C@H](Cc2c[nH]c3ccccc23)NC(=O)[C@H](CC(C)C)NC(=O)[C@H](CC(N)=O)NC1=O)[C@H](C)O,,,inactive
OCCC#Cc1nc(-c2ccc(F)cc2)c(-c2ccncc2)n1CCCc1ccccc1,,-8.61% (inactive),
COc1cc(N2CCC(N3CCN(C)CC3)CC2)ccc1Nc1ncc(Cl)c(Nc2ccccc2S(=O)(=O)C(C)C)n1,31.6 µM (active),,
CS(=O)(=O)c1ccc(C(=O)Nc2ccc(Cl)c(-c3ccccn3)c2)c(Cl)c1,inactive,,
Cc1ccc(NC(=O)c2cccc(C(C)(C)C#N)c2)cc1Nc1ccc2ncn(C)c(=O)c2c1,,-5.52% (inactive),
COc1cc2c(Oc3ccc(NC(=O)C4(C(=O)Nc5ccc(F)cc5)CC4)cc3F)ccnc2cc1OCCCN1CCOCC1,31.6 µM (active),,
O=C(Nc1cc(C(F)(F)F)cc(C(F)(F)F)c1)c1cc(Cl)ccc1O,1.58 µM (active),,

SMILES,Potency,"activity change, negative = cytotoxicity",outcome
COc1cc(Oc2ccnc3cc(OC)c(OC)cc23)ccc1NC(=O)NC(C)c1nccs1 (centres undefined),,-22.1% (inactive),
CC(C)(C)c1cc(NC(=O)Nc2ccc(-c3cn4c(n3)sc3cc(OCCN5CCOCC5)ccc34)cc2)no1,,-10.2% (inactive),
CNC(=O)c1ccc(N2C(=S)N(c3ccc(C#N)c(C(F)(F)F)c3)C(=O)C2(C)C)cc1F,,-23.2% (inactive),
NC(=O)c1ccc(-c2nc(-c3ccc4c(c3)OCCO4)c(-c3ccccn3)[nH]2)cc1,,-1.46% (inactive),
NCCS,,4.6% (inactive),
Cn1c(=O)c(F)c(Nc2ccc(I)cc2F)c2c(=O)n(C[C@@H](O)CO)cnc21,,,inactive
Oc1cccc(-c2nc(N3CCOCC3)c3oc4ncccc4c3n2)c1,,-0.935% (inactive),
S=c1[nH]c2ccccc2s1,,,inactive
N#CC[C@H](C1CCCC1)n1cc(-c2ncnc3[nH]ccc23)cn1,,-3.56% (inactive),
CCOc1cc2ncc(C#N)c(Nc3ccc(OCc4ccccn4)c(Cl)c3)c2cc1NC(=O)/C=C/CN(C)C,inactive,,
c1ccc2c(-c3cnn4cc(-c5ccc(N6CCNCC6)cc5)cnc34)ccnc2c1,7.08 µM (active),,
O=C1CCCC2=C1C(c1[nH]ncc1Cl)N=C(Nc1nc3ccccc3o1)N2 (centres undefined),,,inactive
N[C@H]1C(O)O[C@H](CO)[C@@H](O)[C@@H]1O (some centres undefined),,,inactive
C[C@@H]1CN(CC(=O)Nc2ccc3c(c2)Cc2cccc(-c4cc(=O)cc(N5CCOCC5)o4)c2S3)C[C@H](C)O1,14.1 µM (active),,
CCCCC(CC)COC(=O)c1ccc(N(C)C)cc1 (centres undefined),,,inactive
Cc1cc([C@@H](C)Nc2ccccc2C(=O)O)c2nc(N3CCOCC3)cc(=O)n2c1,,3.13% (inactive),
COc1ccc(CCN2CCN(CCCc3ccccc3)CC2)cc1OC,,,inactive
C[C@H](NC(=O)Cc1cc(F)cc(F)c1)C(=O)N[C@@H]1C(=O)N(C)c2ccccc2-c2ccccc21,,2.61% (inactive),
CC(=O)Oc1cccc(C)c1,,3.22% (inactive),
